# From PubChem BioAssay (NCATS)
# Inconclusive results are not listed. A number with no mark means an inactive call. Calls of active or inactive are those of the source. Calls come from the whole dose curve; as a rule, active = well fitted inhibition curve with a large enough effect; inconclusive = small, poorly fitted or top-dose-only effect; inactive = flat fitted curve, though single readings scatter.
# Columns and labels:
# Assay in all cases: Cytotoxic Profiling of Annotated Libraries Using Quantitative High-Throughput Screening (AID 1296008); note: nearly all actives have a fitted effect of over 60% in size
# Details in all cases: Five cell lines viability, CellTiter-Glo ATP luminescence, 48-72 h; max response: stronger effect = lower value
# HEK293 = test system: HEK293
# How it was run: (§1)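 Cytotoxicity was measured as CellTiter-Glo ATP luminescence, read after 10 min at room temperature. Compound treatment of the cells lasted 48 or 72 hr at 37 degrees Celsius in a qHTS format.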
# HaCat = test system: HaCat
# How it was run: as §1
# KB-3-1 = test system: KB-3-1
# How it was run: as §1
# NIH3T3 = test system: NIH3T3
# How it was run: as §1
# % is set by controls: 0 for no effect and ±100 for the full control effect; potency is the fitted concentration of half-maximal effect.
smiles,measurement,setting,value
CC(=O)N[C@H]1[C@H](O[C@H]2CC[C@@]3(C)C(CC[C@]4(C)C3CC=C3C5CC(C)(C)CC[C@]5(C(=O)O)[C@H](O)C[C@]34C)C2(C)C)O[C@H](CO[C@@H]2OC[C@H](O)[C@H](O)[C@H]2O[C@@H]2OC[C@@H](O)[C@H](O)[C@H]2O)[C@@H](O)[C@@H]1O (some centres undefined),max response,HEK293,-1.2%
same,max response,HaCat,-6.42%
same,max response,KB-3-1,4.32%
same,max response,NIH3T3,-13.2%
C=C(CCC1=C(C)[C@H]2[C@H](CC3[C@@H]4CC=C5C[C@@H](O)C[C@@H](O)[C@]5(C)C4[C@H](O)C[C@@]32C)O1)CO[C@@H]1O[C@H](CO)[C@@H](O)[C@H](O)[C@H]1O (some centres undefined),Potency,HEK293,1.37 µM (active)
same,Potency,HaCat,4.32 µM (active)
same,Potency,KB-3-1,1.72 µM (active)
same,max response,NIH3T3,0.743%
CC1(CCOC2OC(CO)C(O)C(O)C2O)CCC23OC2(C1)C(O)CC1C(C)(C(=O)O)CCCC13C (centres undefined),max response,HEK293,-6.41%
same,max response,HaCat,3.2%
same,max response,KB-3-1,8.97%
same,max response,NIH3T3,0.419%
CCOc1cc(CC(=O)NC(CC(C)C)c2ccccc2N2CCCCC2)ccc1C(=O)O (centres undefined),max response,HEK293,-4.19%
same,max response,HaCat,3.59%
same,max response,KB-3-1,-3.75%
same,outcome,NIH3T3,inactive
COC(=O)c1c(C)cc(OC(=O)c2c(C)cc(OC)cc2OC)cc1O[C@@H]1O[C@H](CO)[C@@H](O)[C@H](O)[C@H]1O,max response,HEK293,-0.971%
same,max response,HaCat,-0.836%
same,max response,KB-3-1,-1.14%
same,max response,NIH3T3,-1.71%
O=C(c1cn(Cc2cncn2Cc2ccc(Br)cc2)cc1-c1cccc2ccccc12)N1CCOCC1,Potency,HEK293,0.58 µM (active)
same,Potency,HaCat,5.8 µM (active)
same,Potency,KB-3-1,11.6 µM (active)
same,Potency,NIH3T3,7.31 µM (active)
